Screening results as filed in PubChem BioAssay.
Most compounds without a hit are left out; they make up all but 3.8% or so of the library.
ELG1 repair inh = qHTS screen for small molecules that inhibit ELG1-dependent DNA repair in human embryonic kidney (HEK293T) cells expressing luciferase-tagged ELG1 | Potency, µM (series often up to 46.1 µM), most hits filed as inhibitors | 330,000 compounds, 2.3% hits | HEK293T ELG1-luciferase reporter, luminescence, 16 h; DNA damage induced by 5-fluorouridine; note: nearly all actives have a fitted effect of over 55% in size
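Reporter activity after DNA damage by 5-fluorouridine is monitored. Compound-treated cells incubate 16 hr at 37 °C, then ONE-Glo is added for 30 min before luminescence reading.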
Nrf2 ARE act = qHTS of Nrf2 Activators; AREc32 ARE-luciferase reporter (MCF7-derived line), luminescence, 24 h; 410,000 compounds, 0.31% hits; Potency, µM (titrated, usually from 46.1 µM), actives largely listed as activators; note: nearly all actives have a fitted effect of over 65% in size
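Steps: seed AREc32_Fluc cells (1000/well, 5% FBS OPTI-MEM); incubate overnight at 37 deg C; add 23 nL compound; incubate 24 hr; add Steady-Glo; hold 30 min RT; read luminescence.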
IDH1 R132H inh = qHTS for Inhibitors of mutant isocitrate dehydrogenase 1 (IDH1): qHTS | Isocitrate dehydrogenase [NADP] cytoplasmic (Homo sapiens), O75874 | IDH1-R132H enzyme, NADPH consumption, diaphorase/resazurin fluorescence | Potency, µM (series often up to 76.6 µM), most hits filed as inhibitors | 390,000 compounds, 0.093% hits; note: nearly all actives have a fitted effect of over 65% in size
Target sequence (O75874 whole entry R132H, stated change not applied): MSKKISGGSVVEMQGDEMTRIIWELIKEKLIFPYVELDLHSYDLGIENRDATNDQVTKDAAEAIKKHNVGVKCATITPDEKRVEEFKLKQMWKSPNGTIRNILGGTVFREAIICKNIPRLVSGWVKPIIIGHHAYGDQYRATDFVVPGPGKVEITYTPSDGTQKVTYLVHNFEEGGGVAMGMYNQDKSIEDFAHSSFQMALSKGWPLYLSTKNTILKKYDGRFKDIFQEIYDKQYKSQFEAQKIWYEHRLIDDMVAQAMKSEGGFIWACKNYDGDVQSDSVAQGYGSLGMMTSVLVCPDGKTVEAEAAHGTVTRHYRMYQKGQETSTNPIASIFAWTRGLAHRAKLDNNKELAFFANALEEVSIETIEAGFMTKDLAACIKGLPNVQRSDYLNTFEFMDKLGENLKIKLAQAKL
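IDH1-R132H (0.5 ug/mL dispensed) in pH 7.5 Tris buffer was preincubated 30 min with compound, then given a substrate mix of 0.016 mM NADPH and 2 mM alpha-KG for 80 min at room temperature; remaining NADPH was read by diaphorase/resazurin fluorescence.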
Nrf2 block = Nrf2 qHTS screen for inhibitors; 360,000 compounds, 2.1% hits; AID 504444, 2011; A549 ARE-Fluc reporter, luciferase luminescence, 18-24 h; Potency, µM (titrated, usually from 46 µM), most hits filed as inhibitors; note: nearly all actives have a fitted effect of over 60% in size
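Concentration-response testing used A549 ARE_Fluc cells at 5000 cells/well. Following an 18-24 h compound incubation, viability was read by fluorescence (Ex 405/Em 525) and luciferase output by luminescence.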
A549 tox = Nrf2 qHTS screen for inhibitors: counterscreen for cytotoxicity; A549 ARE-Fluc cells, CellTiter-Fluor viability, 18-24 h; Potency, µM (series often up to 46 µM), usual class: inhibitors; 390,000 compounds, 0.16% hits
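A549 ARE-Fluc cells in 5% FBS OPTI-MEM, 5000 cells/well, rested 2 h then exposed to compounds in concentration-response for 18-24 h at 37 °C. Viability by CellTiter-Fluor fluorescence (Ex 405/Em 525) after 30 min; luciferase luminescence (BugLite, 15 min, RT) read afterwards.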
A number is an active result; – = inactive; ? = inconclusive; · = not tested or not shown; ! = not confirmed by another sample; [ ] = another dose, or the depositor's remark. Calls come from the whole dose curve; as a rule, active = well fitted curve in the direction sought with a large enough effect; inconclusive = small, poorly fitted or top-dose-only effect, or another doubt; inactive = no such curve, though single readings can be large; an effect the other way counts as inactive or inconclusive.

SMILES	ELG1 repair inh	Nrf2 ARE act	IDH1 R132H inh	Nrf2 block	A549 tox
Nc1ccc(NC(=O)c2cc(Cl)ccc2O)c(Cl)c1	·	·	·	–	–
NC(=O)c1c(NC(=O)c2ccc([N+](=O)[O-])o2)sc2c1CCCC2	–	4µM	–	–	–
CC1CN(S(=O)(=O)c2ccc(C(=O)Nc3ccc(S(=O)(=O)N4CCOCC4)cc3)cc2)CC(C)O1 (stereo not given)	8.2µM	–	–	?	–
O=C(CN1CCC(Cc2ccccc2)CC1)NCCc1ccc(F)cc1	–	–	–	?	?
COc1ccccc1-c1nc(SCC(=O)Nc2ccc(C)c(C)c2)n[nH]1	·	–	–	?	–
c1csc(CNc2ncnc3cc(-c4ccc5c(c4)OCO5)ccc23)c1	·	·	·	–	–
Cc1cc(C)c(NC(=O)CCn2c(=O)c3cccn3c3ccccc32)c(C)c1	·	–	–	?	?
C[C@@H]1CN([C@@H](C)CO)C(=O)c2cc(NS(C)(=O)=O)ccc2O[C@@H]1CN(C)S(=O)(=O)c1ccccc1	–	–	–	?	–
Cc1ccc(C(=O)Nc2ccc3ccccc3n2)cc1	?	–	–	?	–
COc1cccc(/C=C/C(=O)OCC(=O)c2c[nH]c3ccccc23)c1OC	16.4µM	?	–	–	–
Cc1csc(N(C)C(=O)CSc2nnc(COc3cccc4ccccc34)o2)n1	–	–	–	21µM	–
Cc1cc(C)c(NC(=O)COC(=O)c2cccc3c2C(=O)c2ccccc2C3=O)c(C)c1	13µM	–	–	16µM	–
CC(C)Cn1nc(NC(=O)c2ccco2)c2cc3ccccc3nc21	?	–	–	16µM	–
CCCOc1cccc(-c2cc(-c3n[nH]c(=S)n3CC)c3ccccc3n2)c1	–	–	–	13µM	?
CCc1ccccc1NC(=O)c1cn(C)c(=O)c2ccccc12	·	–	–	–[9.27 µM]	–
O=C(Nc1cccc(S(=O)(=O)NC2=NCCCCC2)c1)c1ccc(Cl)cc1	?	–	–	15µM	–
COc1ccc(/C=C2\CCC(C3CCCC3)C2=O)c(OC)c1 (stereo not given)	?	–	–	–	–
CCc1ccc(CNC(=O)CCc2c(C)nn(-c3ccc(N4CCCC4)nn3)c2C)cc1	·	–	–	?	–
CC1CCC2(CC1)NC(=O)N(CC(=O)Nc1cccc(S(=O)(=O)N3CCCC3)c1)C2=O (stereo not given)	–	–	–	5.17µM	–
O=CN/N=C/c1c(O)ccc2ccccc12	21µM	–	–	?	–
COCc1cc(C)[nH]c(=O)c1C(=O)NC12CC3CC(CC(C3)C1)C2	18.3µM	–	–	?	–
CCC(=NC)C1=C(O)CC(c2ccccc2)CC1=O (stereo not given)	–	–	–	–	–
CC(=O)Nc1ccc(S(=O)(=O)NCCC(=O)N2CCN(C(c3ccccc3)c3ccccc3)CC2)cc1	–	–	–	–	–
CN(C)c1cc[n+](CC(=O)c2ccc(OC(F)F)cc2)cc1	?	–	–	20.6µM	–
CCOC(=O)c1c(C)[nH]c(C(=O)N(C)Cc2cccc(OC)c2OC)c1C	16µM	–	–	–	–
SMILES	ELG1 repair inh	Nrf2 ARE act	IDH1 R132H inh	Nrf2 block	A549 tox
Cc1cccc(NC(=O)c2oc3ccc(S(=O)(=O)N4CCC5(CC4)OCCO5)cc3c2C)c1C	·	–	–	·	–
O=C(COc1ccc([N+](=O)[O-])cc1)N/N=C/c1cc([N+](=O)[O-])ccc1N1CCOCC1	18µM	–	–	?	–
O=C1c2ccccc2CCCC12N=NCC2c1cccc2ccccc12 (stereo not given)	–	–	–	16µM	–
NS(=O)(=O)c1ccc(CCNC(=O)Nc2ccc(Cl)c(Cl)c2)cc1	?	–	–	21µM	–
O=[N+]([O-])c1cccc(-c2csc(N/N=C/c3cccc(O)c3)n2)c1	?	–	–	18µM	?
CCOc1cccc2cc(-c3nc(-c4ccccc4C)no3)c(=O)oc12	·	–	–	?	–
Cc1ccc(C)c(NC(=O)CN2CCSc3ccc(S(=O)(=O)N4CCCC4)cc32)c1	·	–	–	·	–
O=c1[nH]c2cc3c(cc2cc1CN(Cc1cccnc1)Cc1nnnn1Cc1ccco1)OCCO3	23µM	–	–	·	–
Cc1c(Cl)cccc1NC(=O)Nc1ccc2snnc2c1	·	–	–	21µM	?
CC(=O)c1[nH]c(C)c(C(=O)NCc2ccc(Cl)cc2)c1C	·	–	–	–	–
COc1ccc(CC(=O)Nc2nc(OCC(F)(F)F)cnc2-c2ccc(Cl)cc2Cl)cc1	·	–	·	·	·
COc1ccc(OC)c(-c2nnc3n2N=C(c2ccc(OC)c(OC)c2)CS3)c1	–	–	·	?	–
CC1CCN(C2=C(NS(=O)(=O)c3ccc(Cl)cc3)C(=O)c3ccccc3C2=O)CC1	?	–	–	–	–
O=C(C1CCCN(S(=O)(=O)c2cccnc2)C1)N1CCN(c2ccccn2)CC1 (stereo not given)	?	–	–	?	–
O=c1cnnc(N/N=C/c2c[nH]c3ccccc23)[nH]1	–	12.6µM	–	?	–
Cc1cc(C)cc(NS(=O)(=O)c2csc(C(N)=O)c2)c1	?	–	–	?	–
Cc1ccccc1S(=O)(=O)Cc1ccc(C(=O)N2CCN(c3cccc(Cl)c3)CC2)o1	·	–	–	18µM	–
O=C(Nc1ccc(F)cc1)N1CCN(c2ccc3nnc(-c4ccc(F)cc4)n3n2)CC1	7.31µM	–	–	?	?
COc1cccc(CNS(=O)(=O)c2ccc(N3CCCCS3(=O)=O)cc2)c1	·	–	–	·	–
COc1cc([N+](=O)[O-])ccc1NC(=O)NCC1CCN(Cc2ccc(Cl)cc2)CC1	23µM	–	–	–	–
COc1ccc(Nc2nc(N3CCN(S(C)(=O)=O)CC3)nc3ccccc23)c(OC)c1	?	–	–	–	–
CC(=O)c1cc(-c2ccc(F)cc2)n(CC(=O)NC2CCC(C)CC2)c1C (stereo not given)	·	–	–	·	–
O=C(NCc1ccco1)c1ccc(COc2ccccc2Cl)cc1	–	–	–	?	–
Cc1ccc(NC(=O)N2CCN(Cc3ccc4c(c3)OCO4)CC2)cc1	–	–	–	?	?
COc1ccc(COc2ccsc2C(=O)Nc2ccc(Cl)cc2)cc1	–	8.9µM	–	?	?
COc1cc(S(=O)(=O)N(C)C)ccc1Br	–	–	–	–	–
CC(C)(C)OC(=O)N1CCN(C(=O)c2[nH]cnc2C(=O)Nc2ccc(Cl)cc2)CC1	21µM	–	–	?	–
Cc1cc2nc(-c3cccc(Br)c3)c(Cc3ccccc3)n2c(C)c1Br	·	11.2µM	·	·	·
CCOc1cc(C(=S)N2CCOCC2)ccc1OS(=O)(=O)c1ccc(NC(C)=O)cc1	?	–	–	9.2µM	–
Cc1cccc(CCNC(=O)CCc2c(C)nc3c(c(C)nn3-c3ccccc3)c2C)c1	·	–	–	23.1µM	–
